Outcome and AC50 data for 22 molecules are collected here from PubChem BioAssay (EPA / NIEHS).

Molecules are shown by their SMILES. Active and inactive are the calls of the source. How the source made its calls: active means hit-call score of the fitted dose curve at least 0.9, where 1 is the maximum; inactive means score below 0.9.

A word on the AC50: it is the concentration giving half of the maximal activity seen.

A short description of the first experiment: CEETOX_H295R_11DCORT: CeeTox H295R High-throughput Steroidogenesis Assay for 11-Deoxycortisol (11DCORT) (AID 2283432).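 On AC50: 11-deoxycortisol secreted into the medium measured by LC-MS/MS.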 The following applies: actives raise or lower the signal. The essentials: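 Adrenal carcinoma line H295R, run per OECD 456 with minor changes, was forskolin-stimulated (10 uM, 48 h) before a 48 h chemical exposure at 0.1% DMSO. Secreted 11-deoxycortisol was quantified by HPLC-MS/MS.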
With `Nc1nc(Cl)nc2c1ncn2[C@H]1C[C@H](O)[C@@H](CO)O1`, the result was inactive.

Regarding `CCCCCCCCCC[N+](C)(C)[O-]`, the AC50 was 28.5 µM (active).

For the molecule `Oc1ccc(O)cc1`, the result was inactive.

For the molecule `O=C(O)CN(CC(=O)O)CC(=O)O`, the outcome was inactive.

For the molecule `O=C1c2c(O)cccc2Cc2cccc(O)c21`, the AC50 is 50 µM (active).

`CC1=C(C)S(=O)(=O)CCS1(=O)=O`: the outcome was inactive.

For the molecule `CCN(CC)CCOc1ccc(C(=C(Cl)c2ccccc2)c2ccccc2)cc1`, the AC50 is 0.104 µM (active).

Regarding `Oc1ccccc1O`, the call was inactive.

As for `O=C1NC(=O)C(c2ccccc2)(c2ccccc2)N1`, the molecule was classed as inactive.

Take `CN(C)C(=O)NC1(c2ccccc2)CCN(CCC[C@]2(c3ccc(Cl)c(Cl)c3)CCCN(C(=O)c3ccccc3)C2)CC1`: the molecule was called inactive.

Consider `O=C(Oc1ccccc1)c1cccc(C(=O)Oc2ccccc2)c1`, for which the AC50 is 36.4 µM (active).

As for `CC(=O)[C@@]1(O)CC[C@H]2[C@@H]3CCC4=CC(=O)CC[C@]4(C)[C@H]3CC[C@@]21C`, the AC50 is 8.94 µM (active).

Turning to `CCCCc1nc2cccnc2n1Cc1ccc(-c2ccccc2-c2nnn[nH]2)cc1`, the result was inactive.

Consider `CC(C)(O)c1ccc(CNC(=O)c2cccnc2Oc2ccc(F)cc2)cc1`, for which the molecule was classed as inactive.

With `Cc1cc(Cc2ccc(N)c(C)c2)ccc1N`, the AC50 was 34.9 µM (active).

Turning to `COc1ccc(C(=O)Nc2nc3ccccc3c(NCc3ccccc3)c2C#N)cc1`, the call was inactive.

Take `S=c1[nH]c2ccccc2s1`: the molecule was called inactive.

A further experiment in a line: CEETOX_H295R_OHPREG: CeeTox H295R High-throughput Steroidogenesis Assay for OH-Pregnenolone (OHPREG) (AID 2283434). Particulars: actives raise or lower the signal. A digest of the protocol: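 Secreted 17alpha-hydroxypregnenolone measured by HPLC-MS/MS after liquid-liquid extraction. Human adrenal H295R cells received 48 h forskolin (10 uM) stimulation before 48 h chemical exposure at 0.1% final DMSO; MTT viability in same wells; bidirectional fit against DMSO.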
`Nc1nc(Cl)nc2c1ncn2[C@H]1C[C@H](O)[C@@H](CO)O1`: the concentration at half-maximal activity (AC50) was 6.46 µM (active).

Consider `CCCCCCCCCC[N+](C)(C)[O-]`, for which the molecule was called inactive.

In the case of `Oc1ccc(O)cc1`, the outcome was inactive.

`O=C1c2c(O)cccc2Cc2cccc(O)c21`: the result was inactive.

`O=C1OC(c2ccc(O)cc2)(c2ccc(O)cc2)c2ccccc21`: the result was inactive.

Take `CC1=C(C)S(=O)(=O)CCS1(=O)=O`: the molecule was classed as inactive.

Turning to `CCN(CC)CCOc1ccc(C(=C(Cl)c2ccccc2)c2ccccc2)cc1`, the half-maximal activity concentration (AC50) was 0.0411 µM (active).

Consider `Oc1ccccc1O`, for which the molecule was called inactive.

For the molecule `O=C1NC(=O)C(c2ccccc2)(c2ccccc2)N1`, the outcome was inactive.

`CN(C)C(=O)NC1(c2ccccc2)CCN(CCC[C@]2(c3ccc(Cl)c(Cl)c3)CCCN(C(=O)c3ccccc3)C2)CC1`: the call was inactive.

Turning to `O=C(Oc1ccccc1)c1cccc(C(=O)Oc2ccccc2)c1`, the outcome was inactive.

Take `Cc1c(C)c2c(c(C)c1O)CCC(C)(COc1ccc(CC3SC(=O)NC3=O)cc1)O2` (stereo not drawn): the molecule was classed as inactive.

Regarding `CC(=O)[C@@]1(O)CC[C@H]2[C@@H]3CCC4=CC(=O)CC[C@]4(C)[C@H]3CC[C@@]21C`, the AC50 was 14.2 µM (active).

As to `CCCCc1nc2cccnc2n1Cc1ccc(-c2ccccc2-c2nnn[nH]2)cc1`, the AC50 was 10.6 µM (active).

Consider `CC(C)(O)c1ccc(CNC(=O)c2cccnc2Oc2ccc(F)cc2)cc1`, for which the outcome was inactive.

As for `Cc1cc(Cc2ccc(N)c(C)c2)ccc1N`, the concentration at half-maximal activity (AC50) was 4.69 µM (active).

On to `COc1ccc(C(=O)Nc2nc3ccccc3c(NCc3ccccc3)c2C#N)cc1`, for which the AC50 was 9.81 µM (active).

In the case of `S=c1[nH]c2ccccc2s1`, the AC50 was 78.9 µM (active).

For `CC(=O)O[C@]1(C(C)=O)CC[C@H]2[C@@H]3C=C(Cl)C4=CC(=O)[C@@H]5C[C@@H]5[C@]4(C)[C@H]3CC[C@@]21C`, the AC50 is 2.37 µM (active).

Consider `CCC(C)N(C)C(=O)c1cc2ccccc2c(-c2ccccc2Cl)n1` (stereo not drawn), for which the result was inactive.

The nature of a further experiment: CEETOX_H295R_OHPROG: CeeTox H295R High-throughput Steroidogenesis Assay for OH-Progesterone (OHPROG) (AID 2283435).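 On AC50: 17alpha-hydroxyprogesterone secreted into medium measured by HPLC-MS/MS.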 The following applies: actives raise or lower the signal. A digest of the protocol: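 Steps: seed H295R cells and adhere overnight; stimulate with 10 uM forskolin for 48 h; replace with chemical-containing medium (0.1% DMSO) for 48 h; extract medium with MTBE; quantify 17alpha-hydroxyprogesterone by reverse-phase C18 HPLC-MS/MS against a 7-point curve.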
Turning to `Nc1nc(Cl)nc2c1ncn2[C@H]1C[C@H](O)[C@@H](CO)O1`, the outcome was inactive.

Consider `CCCCCCCCCC[N+](C)(C)[O-]`, for which the half-maximal activity concentration (AC50) is 31.7 µM (active).

For `Oc1ccc(O)cc1`, the molecule was called inactive.

As for `O=C(O)CN(CC(=O)O)CC(=O)O`, the molecule was classed as inactive.

In the case of `O=C1c2c(O)cccc2Cc2cccc(O)c21`, the AC50 is 66.3 µM (active).

In the case of `O=C1OC(c2ccc(O)cc2)(c2ccc(O)cc2)c2ccccc21`, the AC50 is 1.77 µM (active).

Take `CC(COCC(C)OC(=O)c1ccccc1)OC(=O)c1ccccc1` (stereo not drawn): the result was inactive.

Turning to `CC1=C(C)S(=O)(=O)CCS1(=O)=O`, the molecule was called inactive.

Turning to `CCN(CC)CCOc1ccc(C(=C(Cl)c2ccccc2)c2ccccc2)cc1`, the AC50 was 0.147 µM (active).

In the case of `Oc1ccccc1O`, the result was inactive.

In the case of `CN(C)C(=O)NC1(c2ccccc2)CCN(CCC[C@]2(c3ccc(Cl)c(Cl)c3)CCCN(C(=O)c3ccccc3)C2)CC1`, the outcome was inactive.

As to `O=C(Oc1ccccc1)c1cccc(C(=O)Oc2ccccc2)c1`, the result was inactive.

As for `Cc1c(C)c2c(c(C)c1O)CCC(C)(COc1ccc(CC3SC(=O)NC3=O)cc1)O2` (stereo not drawn), the call was inactive.

As for `CC(=O)[C@@]1(O)CC[C@H]2[C@@H]3CCC4=CC(=O)CC[C@]4(C)[C@H]3CC[C@@]21C`, the AC50 is 41.2 µM (active).

With `CCCCc1nc2cccnc2n1Cc1ccc(-c2ccccc2-c2nnn[nH]2)cc1`, the call was inactive.

On to `CC(C)(O)c1ccc(CNC(=O)c2cccnc2Oc2ccc(F)cc2)cc1`, for which the result was inactive.

Regarding `Cc1cc(Cc2ccc(N)c(C)c2)ccc1N`, the half-maximal activity concentration (AC50) was 1.37 µM (active).

Turning to `COc1ccc(C(=O)Nc2nc3ccccc3c(NCc3ccccc3)c2C#N)cc1`, the half-maximal activity concentration (AC50) was 0.349 µM (active).

As for `S=c1[nH]c2ccccc2s1`, the AC50 is 73.1 µM (active).

Turning to `CC(=O)O[C@]1(C(C)=O)CC[C@H]2[C@@H]3C=C(Cl)C4=CC(=O)[C@@H]5C[C@@H]5[C@]4(C)[C@H]3CC[C@@]21C`, the AC50 is 3.63 µM (active).

As to `CCC(C)N(C)C(=O)c1cc2ccccc2c(-c2ccccc2Cl)n1` (stereo not drawn), the AC50 is 3.85 µM (active).
